Common to all, as to assay: NCI-60 one-dose screen, 48 h (100 = growth as untreated, 0 = no growth, -100 = all killed)
The subject of one experiment is NCI-H23 lung. The note with it: 10 µM unless noted.
Another experiment deals with NCI-H226 lung. The note with it: 10 µM unless noted.
In another experiment the test system is NCI-H322M lung. The note with it: 10 µM unless noted.
Another experiment deals with HOP-62 NSCLC. The conditions noted are these: 10 µM unless noted.
The test system of another experiment is NCI-H460 lung. The conditions noted are these: 10 µM unless noted.
In a further experiment the test system is HOP-92 NSCLC. The note with it: 10 µM unless noted.
Another experiment deals with NCI-H522 lung. The note with it: 10 µM unless noted.
Another experiment deals with A549/ATCC NSCLC. The note with it: 10 µM unless noted.
The subject of a further experiment is 786-0 renal. The conditions noted are these: 10 µM unless noted.
The next experiment concerns COLO 205 colon. The note with it: 10 µM unless noted.
A further experiment relates to DU-145 prostate. The note with it: 10 µM unless noted.
In the next experiment the test system is MALME-3M melanoma. The conditions noted are these: 10 µM unless noted.
The next experiment concerns MDA-MB-231 breast. The conditions noted are these: 10 µM unless noted.
The next experiment relates to RXF 393 renal. The conditions noted are these: 10 µM unless noted.
Another experiment deals with SF-268 CNS. The conditions noted are these: 10 µM unless noted.
The next experiment deals with SF-295 CNS. The note with it: 10 µM unless noted.
In the next experiment the test system is SF-539 CNS. The conditions noted are these: 10 µM unless noted.
The next experiment deals with M14 melanoma. The conditions noted are these: 10 µM unless noted.
The subject of the next experiment is UACC-257 melanoma. The note with it: 10 µM.

Structures are written as SMILES. Compounds without any hit were thinned out: in the full panel of roughly 83,000, 20% have a hit.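 Negative percent growth values reflect cell death: -40 means 40% of the cells present at the start died, and -100 means all died.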 A number with no mark means an inactive call. Active and inactive are the calls of the source. Rule for the calls: active = growth percent below 10; inactive = the rest.

`CCOC(=O)CC(=O)CSC1=NC2C(NN1)N(C)C(=O)N2C` (centres undefined): the growth in the experiment on NCI-H23 lung is 75.5%; in the experiment on NCI-H226 lung it was 100%; in the experiment on NCI-H322M lung, 103%; with HOP-62 NSCLC, 107%; in the experiment on NCI-H460 lung, 105%; with HOP-92 NSCLC, 88.7%. For the same molecule, the growth was 72.8% in the experiment on NCI-H522 lung; 102% in the experiment with A549/ATCC NSCLC; 103% in the experiment with 786-0 renal; 108% in the experiment on COLO 205 colon; 90.2% with DU-145 prostate; 61.6% with MALME-3M melanoma. For the same molecule, the growth in the experiment on MDA-MB-231 breast is 75.3%; with RXF 393 renal it was 105%; in the experiment with SF-268 CNS, 99.4%; in the experiment on SF-295 CNS it was 102%; in the experiment with SF-539 CNS it was 91.5%; in the experiment on M14 melanoma it was 81.3%.

Consider `CCNCCCn1c2c(c3cc(OC)c(OC)cc3c1=O)C(=O)c1cc(OC)cnc1-2`, for which the growth in the experiment on NCI-H23 lung is 21.1%; in the experiment with NCI-H226 lung it was 17.7%; in the experiment with NCI-H322M lung, 33.2%; in the experiment with HOP-62 NSCLC it was -12.2% (active); in the experiment on NCI-H460 lung, 0.566% (active); in the experiment on HOP-92 NSCLC, 31.1%. Moreover, the growth with NCI-H522 lung was 13.4%; in the experiment with A549/ATCC NSCLC, 34.4%; in the experiment on 786-0 renal it was -3.55% (active); in the experiment on COLO 205 colon, 13.4%; in the experiment on DU-145 prostate, 19.6%; in the experiment with MALME-3M melanoma, 62.9%. For the same molecule, the growth was 16.3% with MDA-MB-231 breast; 13.6% in the experiment with RXF 393 renal; 39.5% in the experiment on SF-268 CNS; 14.8% in the experiment with SF-295 CNS; -7.15% (active) in the experiment with SF-539 CNS; 13.9% in the experiment with M14 melanoma.

On to `C=C(C)C(=O)O[C@H]1C[C@@]2(C)OC(=CC2=O)/C(CO)=C\[C@H]2OC(=O)C(=C)[C@H]12`, for which the growth in the experiment with NCI-H23 lung was -35.2% (active); in the experiment with NCI-H226 lung, -39.3% (active); in the experiment on NCI-H322M lung, 87.6%; in the experiment with HOP-62 NSCLC, 58.9%; in the experiment on NCI-H460 lung, 12.5%; with HOP-92 NSCLC, -61.4% (active). Further, the growth in the experiment with NCI-H522 lung is -68.3% (active); with A549/ATCC NSCLC, 65.7%; in the experiment with 786-0 renal, -66.5% (active); in the experiment with COLO 205 colon it was -72.9% (active); in the experiment on DU-145 prostate, -25.2% (active); with MALME-3M melanoma it was -68.8% (active). Moreover, the growth in the experiment with MDA-MB-231 breast is -54% (active); in the experiment on RXF 393 renal it was -67.6% (active); in the experiment with SF-268 CNS, -13.8% (active); in the experiment on SF-295 CNS it was 32.6%; in the experiment with SF-539 CNS, -82.9% (active); with UACC-257 melanoma it was -34% (active). For the same molecule, the growth with M14 melanoma was -34% (active).

As to `COc1ccc(-c2oc3cc(O)cc(O)c3c(=O)c2OC)cc1O`, the growth is 25.7% in the experiment on NCI-H23 lung; 73.6% in the experiment on NCI-H226 lung; 41.2% with NCI-H322M lung; 29.1% in the experiment with HOP-62 NSCLC; 8.84% (active) with NCI-H460 lung; 41.2% in the experiment with HOP-92 NSCLC. For the same molecule, the growth was -21% (active) in the experiment on NCI-H522 lung; 38% in the experiment with A549/ATCC NSCLC; 38.8% in the experiment with 786-0 renal; 91.4% in the experiment with COLO 205 colon; 15.7% with DU-145 prostate; 68.8% in the experiment on MALME-3M melanoma. In addition, the growth with MDA-MB-231 breast was 32.7%; in the experiment on RXF 393 renal, -29.9% (active); in the experiment with SF-268 CNS it was 45.2%; in the experiment on SF-295 CNS, -24.1% (active); in the experiment on SF-539 CNS it was -34.6% (active); in the experiment with UACC-257 melanoma, 78.8%. The growth with M14 melanoma was 28.3%.

Consider `CS(=O)(=O)c1nccc(-c2c(-c3ccc(F)c(OCCc4ccccc4)c3)nc3sccn23)n1`, for which the growth in the experiment with NCI-H23 lung was 100%; with NCI-H226 lung, 89.2%; in the experiment on NCI-H322M lung, -26.9% (active); with HOP-62 NSCLC, 103%; in the experiment with NCI-H460 lung, 28.8%; in the experiment on HOP-92 NSCLC it was 50.1%. The growth in the experiment with NCI-H522 lung is -12.5% (active); in the experiment on A549/ATCC NSCLC, 99%; with 786-0 renal it was 98.2%; with COLO 205 colon, 112%; with DU-145 prostate it was -87.9% (active); with MALME-3M melanoma, 119%. In addition, the growth in the experiment with MDA-MB-231 breast is 89.4%; in the experiment on RXF 393 renal, 99.1%; in the experiment on SF-268 CNS, 98.7%; with SF-295 CNS, 97.2%; with SF-539 CNS it was 93%; in the experiment with UACC-257 melanoma, -16.4% (active). Moreover, the growth in the experiment on M14 melanoma is 83.2%.

For `C=CCn1c(SCC(=O)Nc2cccc(C(=O)/C=C/c3ccccc3)c2)nc2ccccc2c1=O`, the growth with NCI-H23 lung is 77.2%; in the experiment on NCI-H226 lung, 78.1%; in the experiment on NCI-H322M lung, 91.5%; in the experiment with HOP-62 NSCLC, 113%; in the experiment with NCI-H460 lung, 91.8%; with HOP-92 NSCLC, 76.1%. Also, the growth in the experiment on NCI-H522 lung was 86.2%; in the experiment on A549/ATCC NSCLC, 82.6%; in the experiment on 786-0 renal, 100%; with COLO 205 colon, 120%; in the experiment with DU-145 prostate, 77.4%; in the experiment on MALME-3M melanoma, 100%. For the same molecule, the growth in the experiment on MDA-MB-231 breast was 94.4%; in the experiment with RXF 393 renal, 83.3%; in the experiment on SF-268 CNS, 92%; with SF-295 CNS, 95.7%; in the experiment with SF-539 CNS it was 77.1%; in the experiment with UACC-257 melanoma, 118%. Moreover, the growth with M14 melanoma was 77.1%.

On to `CNC(=O)c1cc(Oc2ccc3nc(NC(=O)c4cccc(C(F)(F)F)c4)sc3c2)ccn1`, for which the growth is 101% in the experiment with NCI-H23 lung; 104% in the experiment with NCI-H226 lung; 103% with NCI-H322M lung; 117% with HOP-62 NSCLC; 103% in the experiment on NCI-H460 lung; 110% in the experiment with HOP-92 NSCLC. The growth in the experiment with NCI-H522 lung is 98.9%; in the experiment with A549/ATCC NSCLC, 101%; with 786-0 renal it was 97.2%; with COLO 205 colon, 112%; in the experiment on DU-145 prostate it was 101%; with MALME-3M melanoma, 97.2%. Besides, the growth was 104% in the experiment with MDA-MB-231 breast; 106% in the experiment with RXF 393 renal; 98% in the experiment on SF-268 CNS; 92.6% in the experiment with SF-295 CNS; 99.4% with SF-539 CNS; 104% in the experiment with UACC-257 melanoma. Also, the growth in the experiment with M14 melanoma is 96.6%.

For `Cn1cc(-c2nn3cc(-c4cccnc4)nc3s2)c2ccccc21`, the growth with NCI-H23 lung is 30.1%; with NCI-H226 lung, 30.2%; in the experiment on NCI-H322M lung, 55.3%; in the experiment with HOP-62 NSCLC it was 39.1%; with NCI-H460 lung, 9.94% (active); in the experiment on HOP-92 NSCLC, 26.1%. The growth in the experiment on NCI-H522 lung was -12.9% (active); in the experiment on A549/ATCC NSCLC, 44%; with 786-0 renal, 59.7%; in the experiment on COLO 205 colon it was -2.12% (active); in the experiment with DU-145 prostate, 58.3%; in the experiment with MALME-3M melanoma, 22.5%. The growth was 31.7% in the experiment with MDA-MB-231 breast; 54.3% in the experiment with RXF 393 renal; 66.7% in the experiment with SF-268 CNS; 40.7% in the experiment on SF-295 CNS; 26.5% in the experiment on SF-539 CNS; 14.5% in the experiment with M14 melanoma.
